# The whole screen tested about 1,600 compounds, of which about 1,100 (69%) were called active. The set was probably picked from earlier hits. These entries were drawn from the full list. Results with a measured potency or affinity are listed apart. Inconclusive results are not listed.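 Rule for the calls: active = signal drop with fitted half-maximal concentration no higher than twice the top valid tested concentration; inconclusive = flat curve with 30 to 70% signal loss, or poor fit; inactive = the rest, including signal rises and flat curves within 30%.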
# Experiment: HepG2 cell cytotoxicity, dose response, cytotoxicity control for Shn3 inhibitor project, CellTiter-Glo, cherry-picked (AID 624134);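 note: 0% = median of neutral control wells and -100% = median of positive control wells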
# Conditions: HepG2 viability, CellTiter-Glo ATP luminescence, 48 h; series mostly up to 35 µM; activity change, negative = cytotoxicity: at the top concentration
row,Compound,"activity change, negative = cytotoxicity"
1,Cc1ccc(C(=O)N2CCN(C)CC2)cc1S(=O)(=O)N1CCCCCC1,8.18% (inactive)
2,O=C(OCCN1C(=O)c2cccc3c(N4CCOCC4)ccc(c23)C1=O)c1ccccc1Cl,2.34% (inactive)
3,COc1ccc(C(=O)OCC(=O)Nc2ccc3[nH]c(=O)[nH]c3c2)cc1,-7.95% (inactive)
4,Cc1cccc(C(C)(C)C)c1OCCN1CCCC1,1.96% (inactive)
5,CCOC(=O)Cc1csc(SCC(=O)c2c(N)n(CC(C)C)c(=O)n(C)c2=O)n1,-10.9% (inactive)
6,COc1ccc2c(c1)c(CC(=O)Nc1cc(C)ccc1C)c(C)n2C(=O)c1ccc(Cl)cc1,-11.7% (inactive)
7,S=C(Nc1ccccc1)Nc1ccc(OCc2ccc(Cl)cc2Cl)cc1,42% (inactive)
8,CCCCN1CC(COCc2ccccc2)Oc2cccc(Oc3cc(C)c(C)c(C)c3)c2S1(=O)=O (stereo not drawn),-10.9% (inactive)
9,O=C(CSc1nc(C(F)(F)F)cc(=O)[nH]1)N1CCCC1,-6.06% (inactive)
10,Clc1ccc(-c2cc(-c3nnc4n3CCCCC4)c3ccccc3n2)cc1,-33.7% (inactive)
11,Cc1cc(CN2CCOCC2)c(O)c(C2(C)CCCCC2)c1,12.9% (inactive)
12,Oc1c(CN2CCN(c3ccccc3)CC2)cc(Br)c2cccnc12,-23.7% (inactive)
13,Cc1ccnc(N/C=C(/NC(=O)c2ccccc2)C(=O)N/N=C\c2ccc(F)cc2)n1,-1.6% (inactive)
14,CCS(=O)(=O)c1ccc2oc(SCC(=O)N3CCCCC3)nc2c1,-4.82% (inactive)
15,Oc1ccc(-c2csc(Nc3cccc4ccccc34)n2)cc1O,-12.1% (inactive)
16,CCC(=O)c1cn(CC(=O)Nc2ccccc2Cl)c2ccccc12,-8.14% (inactive)
17,O=C(Cn1cc(C(=O)c2ccco2)c2ccccc21)Nc1ccccc1F,-32.2% (inactive)
18,NS(=O)(=O)c1ccc(CNC(=S)NC(=O)c2ccco2)cc1,-1.37% (inactive)
19,Cc1ccc(-c2nnc(N3CCC(C)CC3)c3ccccc23)cc1C,-27.1% (inactive)
20,C[C@@H]1CN([C@H](C)CO)C(=O)c2cc(Br)cnc2O[C@H]1CN(C)C(=O)Cc1ccncc1,-4.74% (inactive)
21,Cc1cc(C(=O)COC(=O)c2ccccc2Br)c(C)n1CC1CCCO1 (stereo not drawn),-0.177% (inactive)

row,Compound,"activity change, negative = cytotoxicity"
1,CCOC(=O)C1CCN(C(=O)c2sc3nc(C)nc(N4CCC(C)CC4)c3c2C)CC1,4.07% (inactive)
2,CN(C(=O)CSc1nc(-c2cccs2)nc2ccccc12)C1CCS(=O)(=O)C1 (stereo not drawn),-9.43% (inactive)
3,CC(C)=CCC/C(C)=C/CNC(=O)C[C@H]1C[C@H](C(=O)N(C(C)C)C(C)C)[C@@]2(C)c3[nH]c4cc(CCC(=O)N(C)C)ccc4c3CCN2C1=O,6.25% (inactive)
4,O=[N+]([O-])c1cc(S(=O)(=O)C(F)(F)F)ccc1Sc1nc2ccccc2s1,-14.7% (inactive)
5,CS(=O)(=O)c1ccc(Sc2nc3ccccc3s2)c([N+](=O)[O-])c1,-9.91% (inactive)
6,N#C/C(=C(\O)Cc1ccccc1)c1nc2ccccc2[nH]1,-17.9% (inactive)
7,C=CCOC(=O)C1=C(C)N=C2SCCC(=O)N2C1c1cccs1 (stereo not drawn),6.99% (inactive)
8,CC(=O)O[C@H]1CC[C@@]2(C)C(=CC[C@H]3[C@@H]4CC[C@H](C(C)=O)[C@@]4(C)CC[C@@H]32)C1,0.073% (inactive)
9,C=CCNc1nc(N2CCOCC2)c(C#N)c2c1CN(C)CC2,-15% (inactive)
10,CC(=O)N1CCOc2cc(S(=O)(=O)NCc3ccc(F)cc3)c(C)cc21,-9.5% (inactive)
11,C[C@@H]1CN([C@H](C)CO)C(=O)CCCn2nncc2CO[C@H]1CN(C)S(=O)(=O)c1ccc2c(c1)OCCCO2,-15.3% (inactive)
12,CCn1nnc2cc(C(=O)Nc3cc(Cl)ccc3C)ccc21,10.6% (inactive)
13,O=C(Sc1cccc2cccnc12)c1ccccc1Br,-2.3% (inactive)
14,CN(c1ccccc1)S(=O)(=O)c1cccc(NC(=O)CSc2nncs2)c1,-2.43% (inactive)
15,CCOc1ccc2nc(SC3CC(=O)N(c4ccc(C)cc4)C3=O)sc2c1 (stereo not drawn),-18.3% (inactive)
16,CC(C)CCNC(=O)c1cc2c(=O)[nH]c3ccccc3c2s1,-3.4% (inactive)
17,Cc1ccc(OC(=O)CCC(=O)Oc2ccc(C)cc2C)c(C)c1,-6.33% (inactive)
18,CCCC(c1nnnn1Cc1ccc(OC)cc1)N1CCN(c2ccccc2)CC1 (stereo not drawn),0.213% (inactive)
19,CCOC(=O)C1CCN(C(=O)c2ccc(OCC(=O)Nc3cccc(C(F)(F)F)c3)c(OC)c2)CC1,-1.16% (inactive)
20,Cc1ccccc1N/C(=N/S(=O)(=O)c1ccccc1)c1ccc(F)cc1,3.51% (inactive)
21,CCOC(=O)C1CCCN(S(=O)(=O)c2ccc(S(=O)(=O)N(CC)CC)cc2)C1 (stereo not drawn),-10.4% (inactive)

row,Compound,"activity change, negative = cytotoxicity"
1,Cc1ccc(CNC(=O)CSc2c3c(nc4ccc(Cl)cc24)CCCC3)o1,-8.16% (inactive)
2,CCOc1cc(/C=C2\C(=O)ON=C2C)ccc1OCc1ccccc1,-10.3% (inactive)
3,CC1=NOC(=O)/C1=C\c1ccc(-c2cc(Cl)ccc2Cl)o1,-3.66% (inactive)
4,O=C(CSc1nc2c(c(=O)n1-c1ccc(Br)cc1)SCC2)NCc1ccco1,-2.52% (inactive)
5,Cc1cc(-n2c(C)cc(C(=O)CSc3nncn3C)c2C)no1,-14.7% (inactive)
6,CCCC(=O)NC(=S)Nc1ccc(N2CCN(C(=O)c3cccs3)CC2)cc1,-8.86% (inactive)
7,O=C(NCCc1ccccc1)c1ccc2c(c1)OCCO2,-7.75% (inactive)
8,CCOC(=O)c1sc(NC(=O)CCCn2nc([N+](=O)[O-])c(Cl)c2C)c(C(=O)OCC)c1C,-11.3% (inactive)
9,CCOC(=O)c1c(NC(=O)c2nn(CC)cc2Br)sc(C)c1C,-2.17% (inactive)
10,COc1ccccc1N1CCN(c2ncc(C(=O)N3CCN(c4cccc(Cl)c4)CC3)c3ccccc23)CC1,-11% (inactive)
11,O=C(Nc1cccc(S(=O)(=O)NC2=NCCC2)c1)C1CC(=O)N(c2ccc3c(c2)OCCO3)C1 (stereo not drawn),-3.38% (inactive)
12,C=C1C(=O)[C@@]23[C@H](O)C[C@@H]4C(C)(C)CC[C@H](O)[C@]4(C)[C@@H]2C[C@H](O)[C@@H]1[C@H]3O,-9.65% (inactive)
13,O=C(CSc1nc2[nH]ncc2c(=O)[nH]1)Nc1ccccc1C(F)(F)F,-6.41% (inactive)
14,CCc1c(O)nc(SCC(=O)Nc2ccccc2)n(-c2ccccc2)c1=O,-0.296% (inactive)
15,O=C(NCCNC(=O)Oc1cccc2ccccc12)Oc1cccc2ccccc12,-9.86% (inactive)
16,COc1cc2ncnc(N[C@H](C)c3ccccc3)c2cc1OC,-7.07% (inactive)
17,Cc1cc(C)n(-c2cc(-n3nc(C)cc3C)ncn2)n1,-4.14% (inactive)
18,COc1ccc(C(=O)OCC(=O)Nc2ncc([N+](=O)[O-])s2)cc1OC,-13.6% (inactive)
19,CCn1c(C)cc(C(=O)COC(=O)c2ccccc2[N+](=O)[O-])c1C,-3.22% (inactive)
20,CS(=O)(=O)c1ccc(C(=O)OCC(=O)N2CCOCC2)cc1[N+](=O)[O-],-12.7% (inactive)
21,C=C1C(=O)C23C(O)C1CCC2C12COC3(O)C(O)C1C(C)(C)CCC2O (stereo not drawn),-11.4% (inactive)
